According to PubChem BioAssay AID493201 (National Center for Advancing Translational Sciences (NCATS), 2011):
Inconclusive results are not listed. A number with no mark means an inactive call. Calls of active or inactive are those of the source. The call rests on the fitted dose curve; in most records, active means well fitted activation curve with a large enough effect; inconclusive means small, poorly fitted or top-dose-only effect; inactive means no such curve, though single readings can be large or run the other way.

assay: qHTS Assay for Identifying a Potential Treatment of Ataxia-Telangiectasia: Secondary assay (no NCS) hit validation; details: A-T patient fibroblasts, AlphaLISA, no DNA damage added, 90 min; series mostly up to 76.9 µM; activation: at the top concentration;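 further: phosphorylated KAP1 signal as a proxy for ATM-like kinase activity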; on activation: 0% is about no effect
Procedure, shortened: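 Without NCS-induced DNA breaks, ATM-like activity scored as phospho-KAP1 AlphaLISA signal (pKAP1/total KAP1 bead pair) in ATM-null F2112 fibroblasts; compound series up to 76.7 uM final, 37C incubation, lysates read on AlphaScreen protocol.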
Potency means the concentration at half of the fitted maximal effect.

In the case of O=C1C(Cl)=C(Nc2ccc3cn[nH]c3c2)C(=O)c2ccccc21, the Potency was 1.3 µM (active).
For COc1ccc(C2NC(=S)NC3=C2N2CCC3CC2)cc1 (centres undefined), the Potency was 1.16 µM (active).
With CC1C(c2ccccc2)N(C)C(c2ccccc2)CC1(O)c1ccccc1 (centres undefined) the Potency was 13 µM (active).
In the case of COc1ccccc1OC(=O)Nc1ccc(Cl)cc1, the Potency was 3.28 µM (active).
In the case of CC(C)(C=O)C1=CC(=O)c2ccccc2C1=O, the Potency was 51.9 µM (active).
With CC(C)OP(=O)(OC(C)C)C(O)c1ccc(N(C)C)cc1 (centres undefined) the Potency was 9.23 µM (active).
With CNC(=O)c1ccc(-c2sc3nc(N4CCOCC4)c4c(c3c2N)CC(C)(C)OC4)o1 the Potency was 29.2 µM (active).
In the case of CN1C[C@@H]2C(c3ccccc3)C3(c4ccccc4)CC2(C3)[C@H]1c1ccccc1 (some centres undefined), the Potency was 20.7 µM (active).
In the case of Cc1oc2c(c(C)cc3oc(=O)c(CC(=O)NCC(=O)NCC(=O)O)c(C)c32)c1C, the Potency was 3.28 µM (active).

First: CCn1c(SCc2cccc(F)c2)nnc1-c1ccncc1
Second: Fc1ccc(C2=NOC(c3nnc(-c4ccccc4)o3)C2)cc1 (centres undefined)
The “activation” value of the first is higher: 11.8% for the first, 5.93% for the second.

First: O=C(Nc1cc(S(=O)(=O)N2CCOCC2)ccc1Cl)c1cc(=O)c2ccccc2o1
Second: Cc1cccc(C)c1NC(=O)COC(=O)c1cc(=O)c2ccccc2o1
The “activation” value of the first is lower: -5.22% for the first, 26.3% for the second.

Going from COC(=O)c1ccncc1C(=O)Nc1ccc(Oc2ncc(C(F)(F)F)cc2Cl)cc1 to O=C(Nc1ccc(N2CCCC2)cc1)c1ccc(Cl)cc1Cl, the “activation” value falls from -5.38% to -20%.

Going from CNC(=S)N/N=C/c1ccc2c(c1)OCCO2 to COc1ccc(/C=N/Nc2nc(=O)[nH]nc2C)cc1OC, the “activation” value falls from 75.4% to -2.15%.

First: COC(=O)c1ccc2[nH]c3cccc(/C(=C/c4ccccc4)c4ccccc4)c3c2c1
Second: O=C(NCc1ccccc1)c1cccnc1Sc1ccccc1
The “activation” value of the first is lower: -4.3% for the first, 0.87% for the second.

Compared with CCOc1ccc(NC2=NCC(=O)N2Cc2cccs2)cc1, CCOc1cccc(/C=C/c2ccc3cccc(O)c3n2)c1OC is lower in “activation” value: 2.61% for the first, -5.38% for the second.

Going from CCC(C)Nc1nc(N)c([N+](=O)[O-])c(NCCO)n1 (centres undefined) to COc1ccc(CNC(=O)COc2cccnc2[N+](=O)[O-])cc1OC, the “activation” value falls from -5.22% to -13%.

Compared with O=C(c1ccc(F)cc1)N1CCC(c2ccccc2)C1 (centres undefined), O=C(O)CCC(=O)NN1C(=O)c2ccccc2NC1c1ccco1 (centres undefined) is higher in “activation” value: -9.68% for the first, 4.35% for the second.

Going from C/C(CCC1CC(C)OC1=O)=N\NC(N)=S (centres undefined) to CCC(C)N1C(=S)SC(C)(C)C1N(O)C(=O)NC1CCCCC1 (centres undefined), the “activation” value rises from -2.61% to -0.848%.

Going from CC(C)(C)NC(=O)c1cccc2c1-c1ccccc1C2=O to COc1cccc(OC)c1C(=O)NC(=O)Nc1c(C)cccc1C, the “activation” value rises from -6.45% to -1.74%.

Compared with COc1ccc(N2CCN(C(=O)c3cc4cc(Cl)ccc4[nH]3)CC2)cc1, N#Cc1c2c(c(-n3cnc4ccccc43)n3c1nc1ccccc13)CCC2 is higher in “activation” value: -8.7% for the first, 5.38% for the second.

First: CC1CC(C)CN(S(=O)(=O)c2ccc(C(=O)NCCCn3ccnc3)cc2)C1 (centres undefined)
Second: Cc1ccc(C)c(-c2csc(Nc3ncccn3)n2)c1
The “activation” value of the first is lower: 3.23% for the first, 27.8% for the second.

With CCN(CC)c1ccc2c(Cl)c(Br)c(=O)oc2c1 the “activation” value was 24.3%.
